Source: PubChem BioAssay
Calls of active or inactive are those of the source. Unless noted, no rule for the calls is given here.

What was measured:
[1] = resazurin metabolic signal in HepG2 cells – cell-based, resazurin fluorescence, 24 h, PK04 Diversity Set, profiling panel (AID 1172); settings: HepG2 viability, higher = more signal; also: test concentration not given here
[2] = budding yeast growth changes without added modifier – OD600, strain BY4716, 24 h, basal condition, primary screen (AID 1173); settings: S. cerevisiae BY4716 growth, OD600, 24 h; higher = more signal, called active from +8 up or from −8 down
[3] = viability profiling in MM1S myeloma cells – cell-based, resazurin fluorescence, basal, 24 h, PK04 Diversity Set, profiling panel (AID 1174); settings: higher = more signal, called active from +8 up or from −8 down;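 also: MM1S multiple myeloma cell line; test concentration not given here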
[4] = target: Dihydroorotate dehydrogenase (quinone), mitochondrial (Plasmodium falciparum (isolate 3D7)) (UniProt Q08210); assay: inhibition of P. falciparum DHODH – biochemical, C-terminal His tag, absorbance 600 nm, primary screen (AID 1175); settings: PfDHODH enzyme, DCIP absorbance 600 nm; higher = more signal, called active from +8 up or from −8 down;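 also: recombinant parasite enzyme with a five histidine tag at its C terminus; test concentration not given here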
[5] = inhibition of PAO1 biofilm formation – strain PAO1, LB-PBS medium, absorbance 600 nm, primary screen (AID 1176); also: test concentration not given here; settings: P. aeruginosa PAO1 growth/biofilm, A600, 12 h; higher = more signal
[6] = growth modulation of vineyard yeast isolate – strain RM11-1a, OD600, basal, 24 h, primary screen (AID 1177);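 also: cultures grown under basal conditions with no added stressor; test concentration not given here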; settings: S. cerevisiae RM11-1a growth, OD600, 24 h; higher = more signal, called active from +8 up or from −8 down
[7] = growth of efflux-deficient E. coli DRC39 – strain DRC39, OD650, 24 h, E. coli filamentation inducers, primary screen (AID 1178);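 also: growth measured as culture turbidity by optical density at 650 nm; test concentration not given here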; settings: E. coli DRC39 acrAB, higher = more signal, called active from +8 up or from −8 down
[8] = growth of efflux-deficient E. coli DRC39 – strain DRC39, OD650, 48 h, E. coli filamentation inducers, primary screen (AID 1179);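 also: screen aims at cell division blockers that make cells filament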; settings: E. coli DRC39 delta-acrAB growth, higher = more signal, called active from +8 up or from −8 down
[9] = viability profiling in RPMI8226 myeloma cells – cell-based, resazurin fluorescence, basal, 24 h, PK04 Diversity Set, profiling panel (AID 1180); settings: higher = more signal;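 also: RPMI8826 multiple myeloma cell line at 5000 cells per well; test concentration not given here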
[10] = target: E3 ubiquitin-protein ligase XIAP (Homo sapiens) (UniProt P98170); assay: small molecules binding XIAP protein – biophysical, small-molecule microarray, fluorescence 635 nm, primary screen (AID 1181); settings: higher = more signal;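 also: score merges 667 nm emission and signal to noise over triplicate slides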
Chain of E3 ubiquitin-protein ligase XIAP (Homo sapiens) (P98170 whole entry, looked up): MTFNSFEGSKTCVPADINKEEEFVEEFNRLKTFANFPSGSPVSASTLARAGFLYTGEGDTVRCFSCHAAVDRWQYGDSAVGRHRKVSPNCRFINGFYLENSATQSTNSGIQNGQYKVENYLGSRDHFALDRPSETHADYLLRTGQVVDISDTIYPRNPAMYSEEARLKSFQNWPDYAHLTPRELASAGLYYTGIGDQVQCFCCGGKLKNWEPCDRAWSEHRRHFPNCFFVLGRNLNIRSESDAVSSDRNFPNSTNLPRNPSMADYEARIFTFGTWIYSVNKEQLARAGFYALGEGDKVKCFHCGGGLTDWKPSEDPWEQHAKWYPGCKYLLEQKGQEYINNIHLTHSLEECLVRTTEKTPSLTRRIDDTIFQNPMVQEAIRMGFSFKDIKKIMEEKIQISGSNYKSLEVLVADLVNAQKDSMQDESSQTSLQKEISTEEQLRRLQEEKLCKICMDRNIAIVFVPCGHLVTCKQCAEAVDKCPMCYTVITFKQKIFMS

Chain of Dihydroorotate dehydrogenase (quinone), mitochondrial (Plasmodium falciparum (isolate 3D7)) (Q08210 whole entry, looked up): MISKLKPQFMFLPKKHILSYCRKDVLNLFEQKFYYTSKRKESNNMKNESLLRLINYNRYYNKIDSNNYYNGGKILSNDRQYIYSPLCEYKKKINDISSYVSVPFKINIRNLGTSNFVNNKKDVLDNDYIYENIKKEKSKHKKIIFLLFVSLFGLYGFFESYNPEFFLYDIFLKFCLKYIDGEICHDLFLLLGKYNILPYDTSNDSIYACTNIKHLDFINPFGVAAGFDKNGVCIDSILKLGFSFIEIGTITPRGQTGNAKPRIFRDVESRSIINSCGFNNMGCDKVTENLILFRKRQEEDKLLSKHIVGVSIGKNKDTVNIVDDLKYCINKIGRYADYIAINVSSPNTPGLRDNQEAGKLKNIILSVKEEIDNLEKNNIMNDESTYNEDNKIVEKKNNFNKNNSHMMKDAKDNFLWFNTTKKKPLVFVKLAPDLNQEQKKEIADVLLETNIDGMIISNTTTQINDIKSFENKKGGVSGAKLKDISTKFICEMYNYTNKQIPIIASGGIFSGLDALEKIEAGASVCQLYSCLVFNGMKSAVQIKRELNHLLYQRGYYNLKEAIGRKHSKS

| SMILES | z-score [1] | z-score [2] | z-score [3] | composite z-score [4] | z-score [5] | z-score [6] | z-score [7] | z-score [8] | z-score [9] | composite z-score [10] |
| --- | --- | --- | --- | --- | --- | --- | --- | --- | --- | --- |
| Cc1ccc(S[C@]2(C(=O)NC3CC3)CC(=O)N(Cc3ccccc3)[C@@H]2c2ccc(CO)cc2I)cc1 | 0.417 | -3.23 (inactive) | -2.45 (inactive) | -1.47 (inactive) | 0.751 (inactive) | -1.46 (inactive) | 0.714 (inactive) | 0.753 (inactive) | -1.71 | -0.252 |
| CO[C@H]1O[C@H](CO)[C@@H](OC(=O)Nc2ccc(C(F)(F)F)cc2)[C@H](OC(=O)Nc2ccc3c(c2)OCO3)[C@@H]1OC(=O)Nc1ccc2c(c1)OCO2 | -1.09 | 0.867 (inactive) | -2.45 (inactive) | 0.524 (inactive) | 1.54 (inactive) | 3.25 (inactive) | 1.53 (inactive) | 0.2 (inactive) | -1.97 | 0.098 |
| COc1cccc(-c2cccc(=O)o2)c1 | -0.314 | -7.29 (inactive) | -0.28 (inactive) | -1.02 (inactive) | 0.381 (inactive) | 0.346 (inactive) | -0.0605 (inactive) | -0.17 (inactive) | -0.0335 | 0.488 |
| CCc1cccc(NC(=O)O[C@H]2[C@H](OC(=O)Nc3ccccc3-c3ccccc3)[C@@H](OC(=O)Nc3ccccc3-c3ccccc3)[C@@H](OC)O[C@@H]2CO)c1 | -4.43 | 0.972 (inactive) | -4.83 (inactive) | 0.153 (inactive) | 0.0279 (inactive) | 0.924 (inactive) | -1.04 (inactive) | -0.361 (inactive) | -5.09 | 0.19 |
| C[C@H]1NC(=O)[C@@]23C(=O)N[C@@H](Cc4ccccc4)C2[C@H](C)[C@@]2(C)O[C@H]2C3/C=C/C/C=C\CNC(=O)[C@@H]2CCCN2C1=O (stereo not given in full) | 0.23 | -0.704 (inactive) | 0.607 (inactive) | -1.43 (inactive) | -0.0126 (inactive) | -0.0532 (inactive) | 0.901 (inactive) | 0.534 (inactive) | 1.14 | 0.0049 |
| COc1ccc(C(=O)Nc2ccc(CN3C(=O)[C@]4(O[C@H](CCO)[C@@H]([Si](C)(C)c5ccc(OC)cc5)[C@@H]4C)c4ccccc43)cc2)cc1 | -5.44 | -3.84 (inactive) | -9.1 (active) | 0.132 (inactive) | 2.16 (inactive) | 4.35 (inactive) | 0.65 (inactive) | -0.416 (inactive) | -6.25 | 0.0623 |
| COc1ccccc1CN1C(=O)c2ccccc2[C@@]2(Cc3ccccc3N(CC(C)C)C2=O)[C@@H]1c1ccc(CO)cc1 | -0.593 | 0.0849 (inactive) | -0.681 (inactive) | -0.359 (inactive) | 0.332 (inactive) | -1.04 (inactive) | -0.169 (inactive) | -0.0353 (inactive) | -0.564 | 0.0957 |
